Reference: ChEMBL document CHEMBL1157539, “Thousands of chemical starting points for antimalarial lead identification” (Nature, 2010)

Assays:
Format in all cases: functional
Plasmodium falciparum [1] = assay: GSK_TCMDC: Inhibition of Plasmodium falciparum 3D7 in whole red blood cells, using parasite LDH activity as an index of growth. Test compounds present at 2uM
Plasmodium falciparum [2] = assay: GSK_TCMDC: Inhibition of Plasmodium falciparum Dd2 in whole red blood cells, using parasite LDH activity as an index of growth. Test compounds present at 2uM
HepG2 = assay: GSK_TCMDC: Percent inhibition of human HepG2 cell line. Test compounds present at 10uM.

SMILES	Inhibition (Plasmodium falciparum [1]) [%]	Inhibition (Plasmodium falciparum [2]) [%]	Inhibition (HepG2) [%]
O=C(c1cc(-c2ccco2)n[nH]1)N1CCN(S(=O)(=O)c2ccc(Cl)cc2)CC1	96	95	0
O=S(=O)(Nc1ccc(CCN2CCCCC2CCN2CCCC2)cc1)c1ccc(-c2ccccc2)cc1 (stereo not given)	98	18	18
CC1N=C(N)N=C(N)N1OCc1ccccc1.Cl (stereo not given)	94	72	62
COc1ccc(NC(=O)Nc2cccc(-c3cccc(-c4nc5cccc(C)c5[nH]4)c3)c2)cc1	100	43	0
CN(c1ccc(NC(=O)Nc2cc(C(C)(C)C)on2)cc1)c1ccnc(NCCOC(=O)Nc2cc(C(C)(C)C)on2)n1.O=C(O)C(F)(F)F	100	54	59
O=C(/C=C/c1ccc(Cl)c(Cl)c1)NCCCCCN1CCC(CCNC(=O)C2(c3ccc(Cl)cc3)CC2)CC1	91	16	96
CCCCCN1CCCC(CNS(=O)(=O)c2ccc(C(=O)Nc3ccc(C(F)(F)F)cc3)cc2)C1.O=C(O)C(F)(F)F (stereo not given)	94	0	51
Cc1cc(N2CCCCC2)nc2ccc(NC(=O)c3cncc(Br)c3)cc12	100	86	0
Cc1cccc(C)c1/N=C1\NC(=S)N(c2cccc(Cl)c2)C12CCC(C(C)(C)C)CC2 (stereo not given)	87	53	4
COc1ccc2ncc(OC)c(CCN3CC[C@@H](NCc4ccc5c(n4)NC(=O)CS5)[C@H](O)C3)c2n1	94	99	21
